Drawing on PubChem BioAssay (NCI), this text covers growth for 14 compounds.

Each structure is given as a SMILES string. Compounds without any hit were thinned out: in the full panel of roughly 83,000, 20% have a hit.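 96-well plates, one dose, 48 hours. Percent growth reported; active if below 10.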 Values without a mark were called inactive. Activity calls are given as the source filed them.

Some test systems named below: T-47D breast; BT-549 breast; MDA-MB-435 melanoma; SW-620 colon; MCF7 breast; HCT-116 colon; HCC-2998 colon; KM12 colon; MDA-MB-468 breast.
Experiment in all cases: NCI-60 one-dose screen, 48 h (100 = growth as untreated, 0 = no growth, -100 = all killed)
Holding throughout (settings): 10 µM

Consider `C=C(C)[C@@H]1CC[C@]2(COP(=O)(OCC)OCC)CC[C@]3(C)[C@H](CC[C@@H]4[C@@](C)(CCCN)[C@H](C(=C)C)CC[C@]43C)[C@@H]12`, for which the growth in the assay on T-47D breast is 19%; in the assay on BT-549 breast, -8.75% (active); in the assay with MDA-MB-435 melanoma it was 14.3%; with SW-620 colon, 12.4%; in the assay on MCF7 breast, 6.11% (active); in the assay on HCT-116 colon it was -31.4% (active). Also, the growth in the assay on HCC-2998 colon was 10.7%; in the assay with KM12 colon it was 16.8%; in the assay with MDA-MB-468 breast, 5.69% (active).

On to `CCCCSc1nc(Nc2ccc(/C(C)=N/NC(N)=S)cc2)c(C#N)c(-c2ccc(OC)cc2)n1`, for which the growth in the assay on T-47D breast was 67.2%; in the assay on BT-549 breast it was 42.9%; in the assay with MDA-MB-435 melanoma, 59.3%; in the assay on SW-620 colon, 97.2%; with MCF7 breast, 49.2%; with HCT-116 colon it was 38.2%. The figures for the growth in the assay on HCC-2998 colon, with KM12 colon and in the assay on MDA-MB-468 breast were 94.5%, 79.3% and 87.7%, respectively.

Take `Cc1ccc(S(=O)(=O)c2nc(-c3ccccc3)oc2S(=O)(=O)CC(=O)N2CCCC2)cc1`: the growth with T-47D breast is -70.4% (active); in the assay with BT-549 breast, -24.4% (active); with MDA-MB-435 melanoma it was -99.3% (active); in the assay with SW-620 colon it was -68.1% (active); in the assay with MCF7 breast it was -40.7% (active); in the assay on HCT-116 colon, 0.73% (active). Further, the growth was -91.1% (active) in the assay on HCC-2998 colon, 40.8% in the assay on KM12 colon and -91.8% (active) in the assay on MDA-MB-468 breast.

As to `O=C(COc1ccc(NC(=O)Nc2ccc(Cl)cc2)cc1)N=Nc1c(O)[nH]c2ccc([N+](=O)[O-])cc12`, the growth was 7.65% (active) in the assay with T-47D breast; 22.2% with BT-549 breast; 17% in the assay with MDA-MB-435 melanoma; 19.9% in the assay on SW-620 colon; -36.4% (active) with MCF7 breast; -37.8% (active) with HCT-116 colon. The growth in the assay on HCC-2998 colon is 26.3%; in the assay with KM12 colon, -46.6% (active); in the assay on MDA-MB-468 breast, -54.6% (active).

As to `COc1ccc(C(=O)/C=C/c2cc(C(F)(F)F)cc(C(F)(F)F)c2)cc1S(N)(=O)=O`, the growth is -59.8% (active) with T-47D breast; -65.8% (active) in the assay on BT-549 breast; -69.2% (active) in the assay with MDA-MB-435 melanoma; -58% (active) with SW-620 colon; -72.5% (active) in the assay on MCF7 breast; -59.1% (active) with HCT-116 colon. The results for the growth in the assay on HCC-2998 colon, with KM12 colon and in the assay on MDA-MB-468 breast were -98.3% (active), -75.4% (active) and -95.2% (active), respectively.

On to `Cc1ccc(NC(=O)c2ccc(-n3c(=O)[nH]c4ccccc4c3=O)cc2)cc1`, for which the growth in the assay on T-47D breast is 80.4%; in the assay on BT-549 breast it was 24.4%; with MDA-MB-435 melanoma it was 102%; with SW-620 colon, 113%; in the assay on MCF7 breast, 87.5%; in the assay with HCT-116 colon it was 92.4%. The growth in the assay with HCC-2998 colon was 108%; in the assay with KM12 colon it was 96.7%; in the assay on MDA-MB-468 breast, 82.2%.

As to `O=C1Nc2cc(Cl)ccc2/C1=C/c1ccc(OCc2ccc(Br)cc2F)cc1`, the growth is -48.4% (active) in the assay with T-47D breast; -18.7% (active) in the assay with BT-549 breast; -27.5% (active) in the assay with MDA-MB-435 melanoma; -56% (active) in the assay on SW-620 colon; 6.09% (active) in the assay with MCF7 breast; -73% (active) in the assay with HCT-116 colon. The growth with HCC-2998 colon was 19.5%; in the assay with KM12 colon, -7.72% (active); with MDA-MB-468 breast, -70.1% (active).

As for `COc1cc2c3c(n(CCCNC(C)C)c(=O)c2cc1OC)-c1nc2c(cc1C3=O)OCO2`, the growth was 43.9% in the assay with T-47D breast; 49.1% with BT-549 breast; -86.9% (active) in the assay on MDA-MB-435 melanoma; -62.8% (active) in the assay on SW-620 colon; -89.8% (active) in the assay on MCF7 breast; -60.4% (active) in the assay on HCT-116 colon. Moreover, the growth with HCC-2998 colon is 65.5%; in the assay on KM12 colon, -90.1% (active); in the assay on MDA-MB-468 breast, -9.99% (active).

Turning to `O=C(Nc1ccc(OCC(=O)c2ccccc2)cc1)Nc1ccc(Cl)c(C(F)(F)F)c1`, the growth was 3.26% (active) in the assay with T-47D breast; 33.7% in the assay with BT-549 breast; -25.4% (active) in the assay on MDA-MB-435 melanoma; 32% in the assay on SW-620 colon; 35% in the assay on MCF7 breast; 29.6% in the assay with HCT-116 colon. Further, the growth in the assay with HCC-2998 colon was 28.6%; in the assay with KM12 colon it was 1.99% (active); with MDA-MB-468 breast, -5.5% (active).

Consider `O=C1CCC(N2Cc3c(NCc4ccc(-c5ccccc5)cc4)cccc3C2=O)C(=O)N1` (stereo unspecified), for which the growth was 41.5% with T-47D breast; 23.4% in the assay with BT-549 breast; 93.2% in the assay with MDA-MB-435 melanoma; 51.3% in the assay on SW-620 colon; 76% in the assay on MCF7 breast; 74.7% with HCT-116 colon. Further, the growth in the assay on HCC-2998 colon was 67.4%; with KM12 colon, 75.3%; in the assay on MDA-MB-468 breast it was -12.6% (active).

On to `CN1CCN(c2ccc(Nc3nc(NCCCNC(=O)c4ccc(F)cc4)c4sccc4n3)cc2)CC1`, for which the growth is 51.5% in the assay with T-47D breast; 108% in the assay on BT-549 breast; 51.1% in the assay on MDA-MB-435 melanoma; 58.3% with SW-620 colon; 31% in the assay on MCF7 breast; 33.5% in the assay on HCT-116 colon. The figures for the growth in the assay on HCC-2998 colon, with KM12 colon and with MDA-MB-468 breast were 66.4%, 53.7% and 59.1%, respectively.

On to `CCC(C)S(=O)(=O)c1oc(-c2ccc(C)cc2)nc1S(=O)(=O)c1ccccc1` (stereo unspecified), for which the growth in the assay on T-47D breast is -73.5% (active); with BT-549 breast, -13.3% (active); in the assay with MDA-MB-435 melanoma it was -98.2% (active); with SW-620 colon, -38.6% (active); with MCF7 breast, -56.5% (active); with HCT-116 colon, -6.96% (active). Besides, the growth is -84.6% (active) in the assay with HCC-2998 colon, -65% (active) in the assay on KM12 colon and -93.4% (active) in the assay with MDA-MB-468 breast.

For `CCOc1ccc2ncc(C#Cc3cncc(C(=O)Nc4ccc(CN5CCN(C)CC5)c(C(F)(F)F)c4)c3)n2n1`, the growth was 71.9% in the assay on T-47D breast; -60.9% (active) in the assay on BT-549 breast; -74.2% (active) in the assay on MDA-MB-435 melanoma; -62.1% (active) with SW-620 colon; -63.7% (active) in the assay on MCF7 breast; -48% (active) in the assay on HCT-116 colon. The growth was -89.3% (active) in the assay on HCC-2998 colon, -91.1% (active) in the assay on KM12 colon and -76.1% (active) in the assay with MDA-MB-468 breast.

For `O=C(NCCCCC(c1ccc(F)cc1)c1ccc(F)cc1)NCCCc1cccnc1`, the growth is 5.2% (active) in the assay with T-47D breast; -16.4% (active) in the assay on BT-549 breast; 11.9% in the assay on MDA-MB-435 melanoma; 17.3% with SW-620 colon; 13.2% in the assay on MCF7 breast; 3.26% (active) in the assay with HCT-116 colon. For the same compound, the results for the growth in the assay with HCC-2998 colon, in the assay on KM12 colon and in the assay on MDA-MB-468 breast were 29.2%, 18% and -3.04% (active), respectively.
